Measurements reported in PubChem BioAssay.
This is one part of the list. Records with an inconclusive call do not appear. Calls of active or inactive are those of the source.

Tests used:
PubChem AID 1714 = conditions: HEK293-KCC2 + bumetanide/ouabain, thallium flux FluoZin2; at 10 µM; stronger effect = higher value
[1] = biological target: Solute carrier family 12 member 5 (Homo sapiens) (UniProt Q9H2X9); assay: KCC2 modulators without ouabain present, confirmation, cell-based, HEK293 KCC2, thallium flux, FluoZin2, secondary assay 2 (AID 1715); conditions: HEK293-KCC2, thallium flux FluoZin2 fluorescence; at 10 µM; actives lie on both sides; F/F0 rise rate, 10–20 s post-thallium;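 also: raw slope with 0.1% DMSO as baseline and bumetanide as block control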
[2] = thallium flux modulation in parental HEK cells, confirmation, counter-screen for KCC2 modulator project, cell-based, counterscreen 1 (AID 1716;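 active = thallium flux rate significantly above the same plate's solvent-only control wells, beyond their mean plus 3 SD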); conditions: HEK293 parental cells, thallium flux FluoZin2, ouabain; at 10 µM; baseline-ratio fluorescence slope, 10–20 s after thallium
[3] = biological target: Solute carrier family 12 member 5 (Homo sapiens) (UniProt Q9H2X9); assay: KCC2 inhibitors and activators, ouabain retest, confirmation, HEK-KCC2 cells (AID 1717;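 active = thallium flux slope beyond 3 SD from same-plate DMSO control mean in most replicates, usually higher, sometimes lower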;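 also: slope of initial-normalized fluorescence between seconds 10 and 20 after thallium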); conditions: HEK293-KCC2, thallium flux FluoZin2 fluorescence, at 10 µM, bidirectional: low = inhibitor, high = activator
[4] = native HEK Tl+ uptake effects, second counter-screen – HEK cells, counterscreen 2, counter-screen for KCC2 modulator project, confirmation (AID 1718;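 active = thallium flux slope above the same plate's solvent-control mean plus 3 SD in both duplicate wells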;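 also: run without ouabain in cells lacking the KCC2 cotransporter; slope of fluorescence scaled to its starting value between 10 and 20 s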); conditions: HEK293 parental, thallium flux FluoZin-2 fluorescence slope; at 10 µM
[5] = inhibitors of TNFa-induced NFkB p65 translocation, primary screen, imaging, HUVEC, MLSMR starter and 10KST1 sets (AID 438;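 active = inhibition above 20% together with a positive visual image hit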;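 also: compound added about 3h40 before a 20 min TNFalpha stimulation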;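 as to inhibition: signal is the nuclear over cytoplasmic p65 intensity ratio per well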); conditions: HUVEC TNFa-induced p65 nuclear translocation; cell count: measured here: nuclei count (cytotoxicity indicator), at 2.08 µM; inhibition: at 2 µM, stronger effect = higher value, 0% TNFa-plus-vehicle, 100% no-TNFa wells
[6] = inhibitors of E-selectin induction by TNFa, primary screen, imaging, HUVEC, immunofluorescence, MLSMR starter and 10KST1 sets (AID 487;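 active = visually confirmed hit in the image check and inhibition above 20%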;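 as to inhibition: signal is fraction of cell area covered by stained E-selectin grains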;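 as to nuclei count: 100% = median nuclei count of all wells on the same plate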); conditions: HUVEC TNFalpha-induced E-selectin immunofluorescence imaging, at 2 µM; inhibition: stronger effect = higher value; nuclei count: measured here: cell number, toxicity
[7] = DUSP6 inhibitors restoring Erk phosphorylation by chemical complementation, primary imaging in DUSP6-transfected HeLa (AID 609;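 active = compounds giving at least 50% inhibition in the cell-based MKP-3 phosphatase rescue imaging test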;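 as to inhibition: phospho-Erk level distribution per well compared with pooled transfected vehicle control wells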); conditions: HeLa MKP-3 transfected, phospho-Erk imaging KS statistic, at 10 µM, cells stimulated with TPA for 15 min
[8] = biological target: Dual specificity protein phosphatase 6 (Homo sapiens) (UniProt Q16828); assay: as above; conditions: HeLa MKP-3 transfected, phospho-Erk imaging KS statistic; at 10 µM; stronger effect = higher value; cells stimulated with TPA for 15 min
[9] = biological target: Voltage-gated potassium channel subunit beta-2 (Rattus norvegicus) (UniProt P62483); assay: KvBeta enzyme negative modulators, primary screen, biochemical, NADPH fluorescence (AID 622;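 active = fluorescence slope higher than the sample average by over 3 SD, cut at about -0.22 in these data, passing the limit was not always enough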;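 also: slope of raw intensity against log time taken from 70 to 1610 s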); conditions: recombinant KvBeta, 4-cyanobenzaldehyde reduction, at 10 µM, stronger effect = higher value
[10] = biological target: Voltage-gated potassium channel subunit beta-2 (Rattus norvegicus) (UniProt P62483); assay: KvBeta positive modulators, primary screen, biochemical, NADPH fluorescence (AID 623;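 active = NADPH fluorescence slope more negative than the mean of all samples by about 3 SD, 99.7% confidence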;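 also: fluorescence intensity change per second fitted from 20 to 320 s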); conditions: Recombinant KvBeta, NADPH fluorescence decrease slope, 10 min; at 10 µM; stronger effect = lower value
[11] = biological target: Muscarinic acetylcholine receptor M4 (Homo sapiens) (UniProt P08173); assay: compounds altering M4/GIRK thallium flux, either direction, primary screen, M4 allosteric agonist project, cell-based, HEK293 M4/GIRK, BTC-AM (AID 625;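 active = fluorescence slope after compound addition differing from the mean of all tested samples at 99.7% confidence, mostly higher but some lower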;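 also: thallium influx through GIRK channels coupled to M4 in HEK293 cells with BTC-AM dye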); conditions: at 10 µM, actives lie on both sides
[12] = inhibitors of larval lipid processing in zebrafish, primary screen, whole organism, PED6 fluorescence, gall bladder and intestine (AID 686;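 active = a full or partial loss of lipid-probe fluorescence in the fish gall bladder, intestine or both, judged by eye; inactive = no fluorescence loss, or compound toxic to the fish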;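 also: larvae 5 to 7 days old with five fish per well; signal comes from phospholipase A2 cleavage of quenched PED6 carried via bile; overnight exposure to compound and PED6 before scoring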); conditions: Zebrafish larvae PED6 lipid processing, fluorescence scoring; screened at 20 µM (by protocol)
[13] = biological target: Solute carrier family 12 member 5 (Homo sapiens) (UniProt Q9H2X9); assay: KCC2 modulators in sodium-free buffer, confirmation, cell-based, HEK293 KCC2, thallium flux, secondary assay (AID 1713;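 active = thallium flux slope above the same plate's solvent-only control mean plus 3 SD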); conditions: FluoZin2 fluorescence, at 10 µM, stronger effect = higher value
[14] = inhibitors of Chlamydomonas gravitaxis, primary screen, whole organism, Chlamydomonas reinhardtii, WT vs cilia-less mutant, absorbance, 96-well (AID 463189;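 active = inhibition at or above 50% relative to wild type and mutant plate controls; inactive = inhibition below 50%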;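 also: 0% = wild type cc124 cells in DMSO and 100% = ciliumless bld1 mutant cells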); conditions: OD600 absorbance, 2 days, at 10 µM, stronger effect = higher value
[15] = inhibitors of mutant huntingtin aggregation, primary screen, imaging, exon1htt(103Q)mCFP cells, high-content imaging (AID 483;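 active = visual image review flags a hit and inhibition of aggregation exceeds 20%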;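 also: compound exposure lasted 3 days before fixation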;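 as to nuclei count: percent of the per-plate median nuclei count of sample wells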); conditions: exon1htt(103Q)mCFP cell line, aggregate imaging, at 2 µM; inhibition of aggregation: stronger effect = higher value; nuclei count: measured here: cell count, toxicity
[16] = biological target: Alpha-2C adrenergic receptor (Homo sapiens) (UniProt P18825); assay: modulators of alpha2C/GIRK thallium flux, primary screen, cell-based, HEK293 alpha2C/GIRK1/2 (AID 624;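 active = fluorescence slope after compound addition differing from the mean of all screened samples at 99.7% confidence, in either direction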;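 also: slope of fluorescence ratio to pre-addition baseline per second over 15 to 24 s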); conditions: thallium flux BTC fluorescence, at 10 µM, actives lie on both sides
[17] = inhibitors of Sendai virus-induced IRF3 signaling, primary screen, TLR/RLR signaling modifier project, cell-based, Sendai virus stimulus, luciferase, 10K MLSCN set (AID 602276;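 active = inhibition at or above 50% at 10 µM; inactive = inhibition below 50%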;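 also: firefly luciferase from ISG56 promoter only with Renilla not read in this screen; 0% = Sendai virus plus DMSO and 100% = medium plus DMSO without virus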); conditions: HEK293 RL24 IRF3 luciferase reporter, at 10 µM, stronger effect = higher value
[18] = inhibitors of poly I:C-induced TLR3 signaling, primary screen, cell-based, poly I:C stimulus, luciferase, 10K MLSCN set (AID 602277;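 active = inhibition of the reporter signal at or above 50%; inactive = inhibition below 50%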); conditions: HEK293-TLR3 RL24 IRF3 luciferase reporter, at 10 µM, stronger effect = higher value
[19] = measured here: cell density z-score
[20] = measured here: nuclear c-Myc green intensity z-score
[21] = measured here: nuclear pErk red intensity z-score, stronger effect = higher value

Chain of Dual specificity protein phosphatase 6 (Homo sapiens) (Q16828 whole entry, looked up): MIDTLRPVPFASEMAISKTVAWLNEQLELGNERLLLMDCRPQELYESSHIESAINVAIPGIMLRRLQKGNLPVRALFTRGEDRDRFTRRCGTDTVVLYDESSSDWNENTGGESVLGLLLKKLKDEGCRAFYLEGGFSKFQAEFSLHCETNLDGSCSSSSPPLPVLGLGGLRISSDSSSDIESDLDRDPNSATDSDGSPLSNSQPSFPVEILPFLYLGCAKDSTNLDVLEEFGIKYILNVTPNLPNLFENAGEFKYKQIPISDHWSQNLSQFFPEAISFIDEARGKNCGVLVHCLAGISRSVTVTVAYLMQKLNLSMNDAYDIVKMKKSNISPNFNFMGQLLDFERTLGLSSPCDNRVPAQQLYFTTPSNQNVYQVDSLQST
Chain of Alpha-2C adrenergic receptor (Homo sapiens) (P18825 whole entry, looked up): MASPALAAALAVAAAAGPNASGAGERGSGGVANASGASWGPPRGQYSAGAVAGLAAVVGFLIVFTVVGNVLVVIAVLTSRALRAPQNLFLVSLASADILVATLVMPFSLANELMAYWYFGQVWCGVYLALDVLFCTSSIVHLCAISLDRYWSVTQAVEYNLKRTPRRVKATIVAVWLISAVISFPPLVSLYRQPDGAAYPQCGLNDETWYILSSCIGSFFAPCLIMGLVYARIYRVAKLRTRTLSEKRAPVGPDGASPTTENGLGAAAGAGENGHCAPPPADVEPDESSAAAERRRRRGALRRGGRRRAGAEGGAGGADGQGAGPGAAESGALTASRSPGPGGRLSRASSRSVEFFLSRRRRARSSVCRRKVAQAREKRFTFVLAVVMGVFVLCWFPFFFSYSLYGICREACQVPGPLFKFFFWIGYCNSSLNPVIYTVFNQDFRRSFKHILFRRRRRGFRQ
Chain of Solute carrier family 12 member 5 (Homo sapiens) (Q9H2X9 whole entry, looked up): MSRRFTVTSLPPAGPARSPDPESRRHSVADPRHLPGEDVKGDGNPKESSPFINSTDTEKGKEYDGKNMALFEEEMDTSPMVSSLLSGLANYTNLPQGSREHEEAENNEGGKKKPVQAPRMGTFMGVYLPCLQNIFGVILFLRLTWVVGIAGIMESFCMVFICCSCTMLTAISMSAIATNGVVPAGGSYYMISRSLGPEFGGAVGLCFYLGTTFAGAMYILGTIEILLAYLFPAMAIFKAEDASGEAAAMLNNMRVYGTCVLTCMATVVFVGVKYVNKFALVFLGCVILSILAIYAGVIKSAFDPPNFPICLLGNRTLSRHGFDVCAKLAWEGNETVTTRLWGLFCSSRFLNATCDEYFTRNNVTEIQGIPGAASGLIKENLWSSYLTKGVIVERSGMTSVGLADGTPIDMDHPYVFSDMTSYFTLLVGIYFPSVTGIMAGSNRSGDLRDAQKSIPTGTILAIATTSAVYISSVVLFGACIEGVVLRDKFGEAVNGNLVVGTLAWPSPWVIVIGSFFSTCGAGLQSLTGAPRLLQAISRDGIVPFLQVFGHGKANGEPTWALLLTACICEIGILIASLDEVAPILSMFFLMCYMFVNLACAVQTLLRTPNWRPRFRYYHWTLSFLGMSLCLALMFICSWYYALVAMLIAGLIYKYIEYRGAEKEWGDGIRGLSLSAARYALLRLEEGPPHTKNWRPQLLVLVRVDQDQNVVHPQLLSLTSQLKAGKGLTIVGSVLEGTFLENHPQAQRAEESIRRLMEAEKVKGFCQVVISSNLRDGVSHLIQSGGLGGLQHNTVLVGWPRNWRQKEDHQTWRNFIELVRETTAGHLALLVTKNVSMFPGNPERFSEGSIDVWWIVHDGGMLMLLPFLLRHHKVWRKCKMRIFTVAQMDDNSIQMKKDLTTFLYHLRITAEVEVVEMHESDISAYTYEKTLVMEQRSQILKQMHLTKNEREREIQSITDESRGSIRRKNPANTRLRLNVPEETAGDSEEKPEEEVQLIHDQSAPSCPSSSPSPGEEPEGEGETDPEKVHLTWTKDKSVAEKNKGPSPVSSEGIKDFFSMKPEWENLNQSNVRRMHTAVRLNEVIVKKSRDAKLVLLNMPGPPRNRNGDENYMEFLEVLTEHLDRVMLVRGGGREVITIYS
Chain of Voltage-gated potassium channel subunit beta-2 (Rattus norvegicus) (P62483 whole entry, looked up): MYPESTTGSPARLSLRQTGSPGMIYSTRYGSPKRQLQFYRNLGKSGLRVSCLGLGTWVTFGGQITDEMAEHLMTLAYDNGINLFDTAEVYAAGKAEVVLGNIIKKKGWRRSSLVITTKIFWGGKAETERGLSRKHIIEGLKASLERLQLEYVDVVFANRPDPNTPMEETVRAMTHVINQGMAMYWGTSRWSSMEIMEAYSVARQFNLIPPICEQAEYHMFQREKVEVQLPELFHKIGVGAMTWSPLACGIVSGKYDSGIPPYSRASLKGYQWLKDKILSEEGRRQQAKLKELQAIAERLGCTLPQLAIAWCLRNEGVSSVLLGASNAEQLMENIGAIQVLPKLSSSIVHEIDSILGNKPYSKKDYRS
Chain of Muscarinic acetylcholine receptor M4 (Homo sapiens) (P08173 whole entry, looked up): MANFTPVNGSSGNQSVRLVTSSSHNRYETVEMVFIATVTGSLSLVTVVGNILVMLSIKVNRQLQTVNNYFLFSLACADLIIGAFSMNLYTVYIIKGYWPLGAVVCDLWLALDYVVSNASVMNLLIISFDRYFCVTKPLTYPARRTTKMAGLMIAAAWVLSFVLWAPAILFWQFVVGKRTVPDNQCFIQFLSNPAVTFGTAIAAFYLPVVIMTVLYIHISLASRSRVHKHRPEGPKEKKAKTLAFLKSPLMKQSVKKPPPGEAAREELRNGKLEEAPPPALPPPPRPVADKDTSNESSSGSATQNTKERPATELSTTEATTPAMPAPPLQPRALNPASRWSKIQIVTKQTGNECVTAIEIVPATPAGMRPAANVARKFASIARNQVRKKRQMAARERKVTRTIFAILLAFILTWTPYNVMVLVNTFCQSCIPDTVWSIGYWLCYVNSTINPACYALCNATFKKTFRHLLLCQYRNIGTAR

Compound: CC(C)(C)c1ccc(C(=O)NCC(=O)OCN2C(=O)c3ccccc3C2=O)cc1
- normalized thallium flux (PubChem AID 1714): 0.00471 (inactive)
- normalized thallium flux [1]: 0.031 (inactive)
- thallium flux rate (normalised fluorescence) [2]: 0.00756 (inactive)
- raw Tl+ flux slope (below DMSO = inhibition, above = activation) [3]: 0.0171 (inactive)
- thallium flux slope [4]: 0.0105 (inactive)

Compound: CC1CC(C)(C)n2c(O)c(N=NC(N)=S)c3cccc1c32 (stereo unspecified)
- normalized thallium flux (PubChem AID 1714): 0.0259 (active)
- normalized thallium flux [1]: 0.0382 (inactive)
- raw Tl+ flux slope (below DMSO = inhibition, above = activation) [3]: 0.0373 (active)

Compound: CN1c2ccccc2-c2nc3ccccc3n2C1c1ccco1 (stereo unspecified)
- cell count [5]: 385
- inhibition [5]: -3.7% (inactive)
- inhibition [6]: 1.9% (inactive)
- nuclei count [6]: 99.5%
- z-score [7, 19]: 0.728
- z-score [7, 20]: 0.674
- z-score [7, 21]: -0.101
- inhibition [8]: 6.04% (inactive)
- fluorescence slope [9]: -0.315 (inactive)
- NADPH fluorescence slope [10]: 1.6e-05 (inactive)
- fluorescence slope [11]: 0.00492 (inactive)
- outcome [12]: inactive
- normalised thallium flux (F/F0 slope) [13]: 0.00855 (inactive)
- normalized thallium flux [1]: 0.0321 (inactive)
- thallium flux rate (normalised fluorescence) [2]: 0.00467 (active)
- thallium flux slope [4]: 0.0097 (inactive)
- inhibition [14]: 3.48% (inactive)

Compound: Cc1oc2nc(SCCCC(=O)NCCCO)nc(N)c2c1C
- cell count [5]: 507
- inhibition [5]: -4.5% (inactive)
- inhibition of aggregation [15]: 21.9% (inactive)
- nuclei count [15]: 90.5%
- inhibition [6]: -109% (inactive)
- nuclei count [6]: 116%
- z-score [7, 19]: 0.495
- z-score [7, 20]: 0.376
- z-score [7, 21]: -1.33
- inhibition [8]: 3.56% (inactive)
- fluorescence slope [9]: -0.522 (inactive)
- NADPH fluorescence slope [10]: -1.7e-05 (inactive)
- slope [16]: 0.00668 (inactive)
- inhibition [14]: 0.255% (inactive)
- inhibition [17]: 12.9% (inactive)
- inhibition [18]: 12.8% (inactive)

Compound: N#Cc1c(-c2ccc(Cl)cc2)c2c([nH]c1=S)CCCC2
- normalized thallium flux (PubChem AID 1714): 0.0281 (active)
- normalized thallium flux [1]: 0.0403 (active)
- thallium flux rate (normalised fluorescence) [2]: 0.0184 (active)
- raw Tl+ flux slope (below DMSO = inhibition, above = activation) [3]: 0.0302 (active)
- thallium flux slope [4]: 0.0192 (active)

Compound: C/C(=C\C(=O)c1ccc(Br)cc1)N1CCCCC1
- normalized thallium flux (PubChem AID 1714): 0.0396 (active)
- normalized thallium flux [1]: 0.0283 (inactive)
- thallium flux rate (normalised fluorescence) [2]: 0.0152 (active)
- thallium flux slope [4]: 0.0111 (active)

Compound: CCCCOc1ccc(CC(=O)NO)cc1
- cell count [5]: 619
- inhibition [5]: -10.2% (inactive)
- inhibition of aggregation [15]: -11.8% (inactive)
- nuclei count [15]: 91%
- inhibition [6]: -41.8% (inactive)
- nuclei count [6]: 111%
- z-score [7, 19]: -0.368
- z-score [7, 20]: -0.467
- z-score [7, 21]: -0.347
- inhibition [8]: -0.493% (inactive)
- fluorescence slope [9]: -0.547 (inactive)
- NADPH fluorescence slope [10]: -4.3e-05 (inactive)
- slope [16]: 0.00497 (inactive)
- inhibition [14]: 7.46% (inactive)
- inhibition [17]: 13.6% (inactive)
- inhibition [18]: 31.2% (inactive)

Compound: C=CCn1c(=S)[nH]c2nc3c(cc2c1=O)COC(C)(C)C3
- cell count [5]: 590
- inhibition [5]: -2.3% (inactive)
- inhibition of aggregation [15]: 0.9% (inactive)
- nuclei count [15]: 109%
- inhibition [6]: -9.4% (inactive)
- nuclei count [6]: 134%
- z-score [7, 19]: 1.01
- z-score [7, 20]: 0.551
- z-score [7, 21]: -1.17
- inhibition [8]: 3.66% (inactive)
- fluorescence slope [9]: -0.495 (inactive)
- NADPH fluorescence slope [10]: -0.00014 (inactive)
- slope [16]: 0.00772 (inactive)
- outcome [12]: inactive
- normalized thallium flux (PubChem AID 1714): 0.0176 (active)
- normalized thallium flux [1]: 0.0337 (inactive)
- thallium flux slope [4]: 0.0123 (inactive)
- inhibition [14]: -8.98% (inactive)
- inhibition [17]: 14.5% (inactive)
- inhibition [18]: -0.984% (inactive)
